Targets with a hit are over-represented here; the source holds about 7,900 in all. About 0.6% of all pairs of compound and target were hits.
How the values were obtained:
Experiment in all cases: log2 fold change, soluble protein after heating vs DMSO (PISA); higher = thermal stabilisation; K562 cells, 10 uM, 30 min; active = over 0.2 and 3.5 SD of the protein, either way, in both replicates (recomputed)
[1] = compound: COC1=CC=C(C=C1)CN2C=CC3=C2C=C(C=C3)C(=O)NO
In short: (§1)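 K562 cells at 2×10^6 cells/mL were treated with 10 μM compound for 30 min. Aliquots were heated for 3 min across 48°C-58°C, pooled, and extracted in PBS with 0.5% NP-40 at 4°C; soluble protein was the supernatant after 21,000xg for 90 min. Soluble protein was quantified by TMTpro 16plex LC-MS/MS with channel sums equalised, and reported as log2 fold change in thermal stability against DMSO controls, with values from duplicates.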

filanesib = compound: CON(C)C(=O)N1N=C(c2cc(F)ccc2F)S[C@@]1(CCCN)c1ccccc1 [filanesib]
In short: as §1

zotarolimus = compound: CO[C@H]1C[C@@H]2CC[C@@H](C)[C@@](O)(O2)C(=O)C(=O)N2CCCC[C@H]2C(=O)O[C@H]([C@H](C)C[C@@H]2CC[C@H](n3cnnn3)[C@H](OC)C2)CC(=O)[C@H](C)/C=C(\C)[C@@H](O)[C@@H](OC)C(=O)[C@H](C)C[C@H](C)/C=C/C=C/C=C/1C [zotarolimus]
In short: as §1

idasanutlin = compound: COc1cc(C(=O)O)ccc1NC(=O)[C@@H]1N[C@@H](CC(C)(C)C)[C@](C#N)(c2ccc(Cl)cc2F)[C@H]1c1cccc(Cl)c1F [idasanutlin]
In short: as §1

alisertib = compound: COc1cc(Nc2ncc3c(n2)-c2ccc(Cl)cc2C(c2c(F)cccc2OC)=NC3)ccc1C(=O)O [alisertib]
In short: as §1

[2] = compound: COc1cc2nc(-c3cc(F)ccc3O)nc(N[C@@H]3CNC[C@H]3C(C)(C)O)c2cc1OC
In short: as §1

gefitinib = compound: COc1cc2ncnc(Nc3ccc(F)c(Cl)c3)c2cc1OCCCN1CCOCC1 [gefitinib]
In short: as §1

[3] = compound: COc1cccc2cc(-c3nc([C@H]4CC[C@H](C(=O)O)CC4)n4ncnc(N)c34)[nH]c12
In short: as §1

lapatinib = compound: CS(=O)(=O)CCNCc1ccc(-c2ccc3ncnc(Nc4ccc(OCc5cccc(F)c5)c(Cl)c4)c3c2)o1 [lapatinib]
In short: as §1

pictilisib = compound: CS(=O)(=O)N1CCN(Cc2cc3nc(-c4cccc5[nH]ncc45)nc(N4CCOCC4)c3s2)CC1 [pictilisib]
In short: as §1

[4] = compound: CS(=O)(=O)c1ccc(-c2cnc(N)c(C(=O)Nc3ccccc3)n2)cc1
In short: as §1

crizotinib = compound: C[C@@H](Oc1cc(-c2cnn(C3CCNCC3)c2)cnc1N)c1c(Cl)ccc(F)c1Cl [crizotinib]
In short: as §1

[5] = compound: C[C@@H]1COCCN1C2=NC(=NC(=C2)C3(CC3)S(=O)(=O)C)C4=C5C=CNC5=CC=C4
In short: as §1

[6] = compound: C[C@H](C1=CC=C(C=C1)C(=O)NC2=C3C=CNC3=NC=C2)N
In short: as §1

duvelisib = compound: C[C@H](Nc1ncnc2nc[nH]c12)c1cc2cccc(Cl)c2c(=O)n1-c1ccccc1 [duvelisib]
In short: as §1

gandotinib = compound: Cc1cc(Nc2cc(CN3CCOCC3)c3nc(C)c(Cc4ccc(Cl)cc4F)n3n2)n[nH]1 [gandotinib]
In short: as §1

tozasertib = compound: Cc1cc(Nc2cc(N3CCN(C)CC3)nc(Sc3ccc(NC(=O)C4CC4)cc3)n2)n[nH]1 [tozasertib]
In short: as §1

[7] = compound: Cc1cc(SCc2sc(-c3ccc(C(F)(F)F)cc3)nc2C)ccc1OCC(=O)O
In short: as §1

doramapimod = compound: Cc1ccc(-n2nc(C(C)(C)C)cc2NC(=O)Nc2ccc(OCCN3CCOCC3)c3ccccc23)cc1 [doramapimod]
In short: as §1

ispinesib = compound: Cc1ccc(C(=O)N(CCCN)[C@@H](c2nc3cc(Cl)ccc3c(=O)n2Cc2ccccc2)C(C)C)cc1 [ispinesib]
In short: as §1

Measured: log2 fold change

HIST2H3A (UniProt Q71DI3)
inactive: [1] 0.037 | filanesib 0.268 | zotarolimus -0.167 | idasanutlin 0.508 | alisertib 0.001 | [2] -0.106 | gefitinib 0.061 | [3] -0.367 | lapatinib 0.065 | pictilisib -0.021 | [4] -0.106 | crizotinib -0.327 | [5] -0.204 | [6] 0.399 | duvelisib -0.359 | gandotinib -0.014 | tozasertib 0.106 | [7] -0.031 | doramapimod 0.098 | ispinesib -0.081

IFT74 (UniProt Q96LB3)
Sequence of UniProt Q96LB3 (Q96LB3 whole entry, looked up): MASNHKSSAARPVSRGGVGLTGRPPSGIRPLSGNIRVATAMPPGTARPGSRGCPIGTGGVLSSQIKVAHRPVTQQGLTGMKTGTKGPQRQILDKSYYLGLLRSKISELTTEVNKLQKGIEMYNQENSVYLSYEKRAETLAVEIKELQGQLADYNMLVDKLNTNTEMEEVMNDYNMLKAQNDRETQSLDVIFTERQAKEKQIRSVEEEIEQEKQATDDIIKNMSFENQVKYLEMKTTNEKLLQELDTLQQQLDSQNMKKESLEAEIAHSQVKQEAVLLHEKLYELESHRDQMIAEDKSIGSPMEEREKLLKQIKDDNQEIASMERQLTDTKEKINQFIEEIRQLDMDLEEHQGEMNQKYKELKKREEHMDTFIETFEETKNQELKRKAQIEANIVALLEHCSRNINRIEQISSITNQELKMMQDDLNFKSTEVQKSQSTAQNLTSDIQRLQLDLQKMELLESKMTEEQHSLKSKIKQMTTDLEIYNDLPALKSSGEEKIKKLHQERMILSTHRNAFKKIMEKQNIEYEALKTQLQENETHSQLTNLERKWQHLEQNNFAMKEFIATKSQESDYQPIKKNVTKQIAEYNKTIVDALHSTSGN
inactive: [1] 0.083 | filanesib -0.014 | zotarolimus 0.019 | idasanutlin -0.058 | alisertib -0.102 | [2] 0.339 | gefitinib 0.035 | [3] 0.024 | lapatinib -0.025 | pictilisib 0.052 | [4] 0.21 | crizotinib -0.04 | [5] 0.014 | [6] 0.088 | duvelisib 0.068 | gandotinib -0.02 | tozasertib -0.136 | [7] -0.094 | doramapimod 0.095 | ispinesib -0.133

GMEB1 (UniProt Q9Y692)
Sequence of UniProt Q9Y692 (Q9Y692 whole entry, looked up): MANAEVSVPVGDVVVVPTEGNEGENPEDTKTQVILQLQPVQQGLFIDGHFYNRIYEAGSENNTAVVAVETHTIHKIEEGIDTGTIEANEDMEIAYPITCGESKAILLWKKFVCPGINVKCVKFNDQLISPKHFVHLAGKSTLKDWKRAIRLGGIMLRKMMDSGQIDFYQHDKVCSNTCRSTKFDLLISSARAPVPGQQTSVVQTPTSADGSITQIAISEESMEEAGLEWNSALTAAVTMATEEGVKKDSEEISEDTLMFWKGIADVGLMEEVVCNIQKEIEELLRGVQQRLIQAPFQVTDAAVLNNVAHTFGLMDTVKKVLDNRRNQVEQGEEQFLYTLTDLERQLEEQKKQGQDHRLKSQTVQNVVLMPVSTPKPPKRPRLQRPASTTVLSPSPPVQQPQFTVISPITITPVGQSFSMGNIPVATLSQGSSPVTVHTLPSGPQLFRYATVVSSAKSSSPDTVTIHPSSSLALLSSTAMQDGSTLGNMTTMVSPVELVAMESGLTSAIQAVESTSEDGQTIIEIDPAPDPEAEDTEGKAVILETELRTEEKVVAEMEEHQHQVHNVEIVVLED
inactive: [1] 0.049 | filanesib 0.205 | zotarolimus 0.042 | idasanutlin 0.027 | alisertib -0.041 | [2] -0.042 | gefitinib -0.049 | [3] 0.008 | lapatinib 0.031 | pictilisib -0.087 | [4] -0.036 | crizotinib 0.02 | [5] 0.04 | [6] -0.045 | duvelisib 0.025 | gandotinib -0.11 | tozasertib 0.03 | [7] 0.049 | doramapimod -0.038 | ispinesib 0.01

GNPAT (UniProt O15228)
Sequence of UniProt O15228 (O15228 whole entry, looked up): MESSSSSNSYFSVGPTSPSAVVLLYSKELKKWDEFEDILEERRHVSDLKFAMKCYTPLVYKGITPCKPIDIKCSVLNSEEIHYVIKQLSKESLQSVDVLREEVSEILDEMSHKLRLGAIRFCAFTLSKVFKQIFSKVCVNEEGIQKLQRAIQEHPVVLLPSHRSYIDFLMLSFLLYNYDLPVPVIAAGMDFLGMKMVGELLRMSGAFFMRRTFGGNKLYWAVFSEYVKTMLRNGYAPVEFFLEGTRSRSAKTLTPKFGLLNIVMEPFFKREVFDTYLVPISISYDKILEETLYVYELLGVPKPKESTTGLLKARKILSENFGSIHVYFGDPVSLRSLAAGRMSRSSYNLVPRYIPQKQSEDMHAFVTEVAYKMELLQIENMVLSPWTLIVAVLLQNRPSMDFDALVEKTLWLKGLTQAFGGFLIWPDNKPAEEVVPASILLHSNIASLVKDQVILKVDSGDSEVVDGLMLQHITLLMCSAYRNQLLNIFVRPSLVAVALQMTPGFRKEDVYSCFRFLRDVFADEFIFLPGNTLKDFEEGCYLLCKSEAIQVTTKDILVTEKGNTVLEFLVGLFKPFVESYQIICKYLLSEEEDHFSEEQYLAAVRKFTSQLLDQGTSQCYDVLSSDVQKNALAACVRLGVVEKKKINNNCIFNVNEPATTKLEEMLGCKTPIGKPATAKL
inactive: [1] 0.008 | filanesib -0.054 | zotarolimus 0.064 | idasanutlin -0.05 | alisertib -0.038 | [2] -0.022 | gefitinib 0.03 | [3] 0 | lapatinib 0.061 | pictilisib 0.148 | [4] 0.029 | crizotinib -0.071 | [5] 0.087 | [6] -0.088 | duvelisib 0.021 | gandotinib -0.076 | tozasertib -0.002 | [7] 0.06 | doramapimod 0.034 | ispinesib -0.006

GLS (UniProt O94925)
Sequence of UniProt O94925 (O94925 whole entry, looked up): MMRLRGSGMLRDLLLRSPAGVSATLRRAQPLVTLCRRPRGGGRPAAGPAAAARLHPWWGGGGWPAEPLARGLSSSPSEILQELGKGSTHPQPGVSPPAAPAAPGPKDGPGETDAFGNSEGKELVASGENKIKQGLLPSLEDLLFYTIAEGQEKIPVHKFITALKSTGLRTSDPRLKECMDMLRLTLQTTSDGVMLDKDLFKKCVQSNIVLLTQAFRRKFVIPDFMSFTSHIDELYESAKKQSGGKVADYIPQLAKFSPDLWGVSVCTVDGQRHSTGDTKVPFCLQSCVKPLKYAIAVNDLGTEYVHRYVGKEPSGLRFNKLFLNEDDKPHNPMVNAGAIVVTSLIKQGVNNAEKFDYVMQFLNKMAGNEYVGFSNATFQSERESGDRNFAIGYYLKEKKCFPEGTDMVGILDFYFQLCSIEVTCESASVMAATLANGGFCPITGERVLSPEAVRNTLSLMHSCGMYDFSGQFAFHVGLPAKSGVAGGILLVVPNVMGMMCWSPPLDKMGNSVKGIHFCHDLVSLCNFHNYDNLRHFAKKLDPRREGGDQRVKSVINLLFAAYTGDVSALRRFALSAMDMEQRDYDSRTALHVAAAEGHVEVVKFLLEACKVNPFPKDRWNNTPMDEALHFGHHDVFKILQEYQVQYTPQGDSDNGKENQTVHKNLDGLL
inactive: [1] 0.009 | filanesib 0.029 | zotarolimus 0.027 | idasanutlin -0.192 | alisertib 0.143 | [2] 0.22 | gefitinib 0.033 | [3] -0.009 | lapatinib -0.052 | pictilisib 0.049 | [4] 0.033 | crizotinib 0.05 | [5] 0.209 | [6] -0.049 | duvelisib 0.053 | gandotinib -0.17 | tozasertib 0.012 | [7] 0.054 | doramapimod -0.105 | ispinesib 0.118

FMC1 (UniProt Q96HJ9)
Sequence of UniProt Q96HJ9 (Q96HJ9 whole entry, looked up): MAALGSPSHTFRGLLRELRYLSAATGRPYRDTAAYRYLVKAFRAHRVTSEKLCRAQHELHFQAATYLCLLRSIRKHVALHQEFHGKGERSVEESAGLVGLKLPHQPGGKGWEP
inactive: [1] 0.068 | filanesib -0.037 | zotarolimus -0.101 | idasanutlin -0.091 | alisertib -0.042 | [2] -0.008 | gefitinib 0.06 | [3] 0.023 | lapatinib -0.018 | pictilisib 0.024 | [4] 0.021 | crizotinib 0.195 | [5] -0.157 | [6] 0.082 | duvelisib -0.046 | gandotinib 0.024 | tozasertib -0.058 | [7] -0.018 | doramapimod -0.137 | ispinesib -0.314

FUBP3 (UniProt Q96I24)
Sequence of UniProt Q96I24 (Q96I24 whole entry, looked up): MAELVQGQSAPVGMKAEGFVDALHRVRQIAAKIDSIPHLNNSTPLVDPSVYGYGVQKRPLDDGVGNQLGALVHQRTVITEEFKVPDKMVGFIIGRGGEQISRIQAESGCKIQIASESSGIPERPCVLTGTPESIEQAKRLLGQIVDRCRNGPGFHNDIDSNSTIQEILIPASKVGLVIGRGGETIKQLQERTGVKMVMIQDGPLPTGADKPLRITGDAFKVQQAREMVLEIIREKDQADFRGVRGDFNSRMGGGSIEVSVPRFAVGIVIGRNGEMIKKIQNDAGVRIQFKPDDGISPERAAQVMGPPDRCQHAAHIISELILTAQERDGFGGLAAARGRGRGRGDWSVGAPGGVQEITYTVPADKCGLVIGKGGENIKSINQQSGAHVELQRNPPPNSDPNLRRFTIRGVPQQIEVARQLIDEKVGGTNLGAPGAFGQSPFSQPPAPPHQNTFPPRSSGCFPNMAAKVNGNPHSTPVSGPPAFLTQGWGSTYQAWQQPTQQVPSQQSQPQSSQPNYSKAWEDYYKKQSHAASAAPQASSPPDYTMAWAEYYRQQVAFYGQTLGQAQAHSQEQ
inactive: [1] 0.129 | filanesib 0.055 | zotarolimus -0.072 | idasanutlin 0.049 | alisertib 0.034 | [2] 0.165 | gefitinib -0.049 | [3] 0.009 | lapatinib 0.006 | pictilisib -0.062 | [4] -0.076 | crizotinib -0.046 | [5] -0.083 | [6] 0.065 | duvelisib -0.002 | gandotinib -0.106 | tozasertib -0.028 | [7] 0.013 | doramapimod -0.025 | ispinesib -0.049

HMOX2 (UniProt P30519)
Sequence of UniProt P30519 (P30519 whole entry, looked up): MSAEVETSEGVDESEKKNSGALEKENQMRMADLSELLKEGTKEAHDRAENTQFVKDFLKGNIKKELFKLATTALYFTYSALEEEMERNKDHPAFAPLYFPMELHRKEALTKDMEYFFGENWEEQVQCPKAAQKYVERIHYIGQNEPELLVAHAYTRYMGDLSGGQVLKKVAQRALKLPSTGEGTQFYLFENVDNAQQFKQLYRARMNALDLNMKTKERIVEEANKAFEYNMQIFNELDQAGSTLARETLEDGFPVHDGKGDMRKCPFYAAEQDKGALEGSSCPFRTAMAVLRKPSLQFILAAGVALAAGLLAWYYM
inactive: filanesib 0.085 | zotarolimus 0.027 | idasanutlin 0.148 | alisertib -0.03 | [2] 0.036 | gefitinib 0.006 | [3] -0.041 | lapatinib -0.045 | pictilisib -0.04 | [4] 0.07 | crizotinib -0.03 | [5] 0.022 | [6] 0.008 | duvelisib 0.011 | gandotinib 0.017 | tozasertib -0.007 | [7] 0.041 | doramapimod 0.062 | ispinesib -0.028
active: [1] 0.444

— the supplement of paper PMC10849652
